Bioassay records (PubChem)
KLK7 zymogen act: activates the human kallikrein-7 zymogen. P49862. purified proKLK7, EDANS-DABCYL substrate fluorescence; 100% is mature enzyme control, 0% vehicle. activation, % at 7 µM. 370,000 tested, 0.9% active. AID 652039;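 active = activation above the mean of all tested compounds plus 3 SD, computed per campaign excluding outliers beyond control limits, cut at about 13% in these data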
ADAM17 inh: ADAM17 inhibition, QFRET primary screen | recombinant ADAM17, EDANS/DABCYL FRET peptide cleavage | AID 720648 | P78536 | 370,000 tested, 0.83% active | inhibition, % at 6.95 µM;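 active = inhibition above the mean of compounds lying between control limits plus 3 SD, set per campaign, cut at about 8.5% in these data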;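 also: 0% = DMSO-only wells as the low control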
Target sequence (P78536 215-824 limits assumed): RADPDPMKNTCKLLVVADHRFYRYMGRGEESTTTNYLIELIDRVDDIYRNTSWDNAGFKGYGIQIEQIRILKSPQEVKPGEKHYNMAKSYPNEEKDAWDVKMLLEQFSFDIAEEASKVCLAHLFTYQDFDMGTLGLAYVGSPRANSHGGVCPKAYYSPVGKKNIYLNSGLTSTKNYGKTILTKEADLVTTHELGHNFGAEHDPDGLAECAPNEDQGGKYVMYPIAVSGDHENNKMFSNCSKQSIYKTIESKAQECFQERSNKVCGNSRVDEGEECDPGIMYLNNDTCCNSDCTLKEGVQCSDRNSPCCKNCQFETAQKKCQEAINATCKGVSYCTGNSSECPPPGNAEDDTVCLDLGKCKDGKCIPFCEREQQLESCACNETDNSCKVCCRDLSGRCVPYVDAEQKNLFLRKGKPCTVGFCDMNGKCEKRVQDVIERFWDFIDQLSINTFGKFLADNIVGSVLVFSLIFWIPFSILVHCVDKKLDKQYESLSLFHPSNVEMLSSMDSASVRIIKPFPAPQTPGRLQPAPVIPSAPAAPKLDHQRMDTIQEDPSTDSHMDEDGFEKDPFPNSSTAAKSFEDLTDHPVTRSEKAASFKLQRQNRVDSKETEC
PLC-beta3 inh: blocks human PLC-beta3 enzyme activity. Purified PLC-beta3, fluorogenic substrate, fluorescence. inhibition, % at 12.2 µM. 370,000 tested, 0.18% active. AID 720704; in the data active = inhibition above about 11%;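 also: 0% = median of compound wells on plate and 100% = full blocker control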
ADAM10 inh: ADAM10 inhibition, QFRET primary screen | O14672 | recombinant ADAM10, EDANS/DABCYL FRET peptide cleavage, 3 h | inhibition, % at 7 µM | 370,000 tested, 0.62% active | AID 720582;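 active = inhibition above a per-campaign cutoff equal to the mean of compounds falling between control-based bounds plus 3 SD, cut at about 20% in these data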;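 also: 0% = DMSO wells while the 100% control is not disclosed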
PLC-gamma1 inh: PLC-gamma1 (human) inhibition, primary screen; P19174; purified PLC-gamma1, fluorogenic substrate, fluorescence; inhibition, % at 12.2 µM; 370,000 tested, 0.84% active; in the data active = inhibition above about 9.5%
ADAM10 confirm: human ADAM10 inhibition, confirmation; inhibition, % at 6.95 µM; ADAM10 QFRET peptide cleavage, EDANS fluorescence; shares compounds with ADAM10 inh; 2,100 tested, 1% active; AID 743208;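 active = inhibition above about 20% chosen separately for each screening run, limit read from the data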;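 also: 0% = DMSO wells and 100% = marimastat wells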
ADAM17 counter: inhibits human ADAM17 in ADAM10 exosite counter-screen | shares compounds with ADAM10 inh | ADAM17 QFRET peptide cleavage, EDANS fluorescence | inhibition, % at 6.95 µM | 2,100 tested, 0.5% active;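 active = mean triplicate inhibition above the solvent-only control wells' mean plus 3 SD, cut at about 12% in these data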;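 also: 0% = DMSO wells and 100% = marimastat wells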
An asterisk follows results filed as active. Most compounds without a hit are left out; they make up all but 2.9% or so of the library.

Nc1nc(CSC(=S)N2CCCCC2)nc(Nc2ccccc2)n1 was read as KLK7 zymogen act 0, ADAM17 inh -1, PLC-beta3 inh 0, ADAM10 inh 1 and PLC-gamma1 inh -2.
For O=C(CN(C1CC1)S(=O)(=O)c1ccc(S(=O)(=O)NC2CCCCC2)cc1)Nc1ccccc1 the results were KLK7 zymogen act 0, ADAM17 inh 5, PLC-beta3 inh 4, ADAM10 inh 10 and PLC-gamma1 inh 2.
Cn1c(=O)[nH]c(=O)c2c1nc(SCCN1CCOCC1)n2Cc1ccccc1 was read as KLK7 zymogen act 0, ADAM17 inh -4, PLC-beta3 inh 1, ADAM10 inh -3 and PLC-gamma1 inh -1.
Oc1ccc(F)cc1-c1cc(-c2ccc3c(c2)OCCO3)n[nH]1 was read as KLK7 zymogen act 0, ADAM17 inh 7, PLC-beta3 inh -5, ADAM10 inh 23*, PLC-gamma1 inh -2, ADAM10 confirm 7 and ADAM17 counter 3.
For Oc1ccc(C[C@H]2CNC(=S)N2C[C@H]2CCCN2C[C@H](Cc2ccccc2)N2C[C@H](Cc3ccc(O)cc3)N(CCc3ccccc3)C2=S)cc1 the results were KLK7 zymogen act 0, ADAM17 inh 7, PLC-beta3 inh 5, ADAM10 inh 28*, PLC-gamma1 inh 4, ADAM10 confirm 12 and ADAM17 counter 4.
Screening Cc1c(O)ccc2c(CN(C)Cc3ccccc3)cc(=O)oc12 returned KLK7 zymogen act -74, ADAM17 inh -240, PLC-beta3 inh inactive, ADAM10 inh inactive and PLC-gamma1 inh inactive.
`C[C@H](CO)N1C[C@H](C)[C@H](CN(C)C(=O)Nc2ccc(N3CCCCC3)cc2)OCc2cnnn2CCCC1=O` gave KLK7 zymogen act 0, ADAM17 inh -3, PLC-beta3 inh -6, ADAM10 inh 1 and PLC-gamma1 inh -5.
Cc1ccc(S(=O)(=O)NC2c3cccc4cccc(c34)C2Sc2nc(C)cc(C)n2)cc1 (stereo not drawn) was read as KLK7 zymogen act -1, ADAM17 inh 7, PLC-beta3 inh -4, ADAM10 inh 20*, PLC-gamma1 inh -3, ADAM10 confirm 8 and ADAM17 counter 2.
Screening O=C(NCCc1ccccc1)OCc1cn(Cc2ccc(Cl)cc2)nn1 returned KLK7 zymogen act 0, ADAM17 inh -6, PLC-beta3 inh -4, ADAM10 inh -5 and PLC-gamma1 inh -4.
For CCC(c1nnnn1C(C)C)N1CCN(C2CCCC2)CC1 (stereo not drawn) the results were KLK7 zymogen act 0, ADAM17 inh 1, PLC-beta3 inh 2, ADAM10 inh 74*, PLC-gamma1 inh -2, ADAM10 confirm -3 and ADAM17 counter 0.
For COC(=O)[C@]12C[C@H](CC(=O)N3CCC(c4ccccc4)CC3)C(=O)N(Cc3ccccc3)C1=C[C@H](COCc1ccccc1)O[C@@H]2C the results were KLK7 zymogen act 0, ADAM17 inh 8, PLC-beta3 inh 3, ADAM10 inh 24*, PLC-gamma1 inh 8, ADAM10 confirm 5 and ADAM17 counter 1.
C/C(=N\N=C(/N)SC1CC(=O)N(c2cccc(Cl)c2)C1=O)c1cccs1 (stereo not drawn) was read as KLK7 zymogen act -1, ADAM17 inh 8, PLC-beta3 inh -23, ADAM10 inh 27*, PLC-gamma1 inh 6, ADAM10 confirm 5 and ADAM17 counter 2.
`CNC(=O)c1[nH]cnc1C(=O)N[C@@H](Cc1ccccc1)C(=O)OC(C)(C)C` gave KLK7 zymogen act 0, ADAM17 inh 2, PLC-beta3 inh 2, ADAM10 inh 6 and PLC-gamma1 inh 2.
For COc1ccc(NS(=O)(=O)c2cc(C)ccc2OC)cc1OC the results were KLK7 zymogen act -1, ADAM17 inh -2, PLC-beta3 inh 0, ADAM10 inh 5 and PLC-gamma1 inh -3.
Screening Fc1ccc(NC(=S)Nc2cc(-c3ccccc3)[nH]n2)cc1Cl returned KLK7 zymogen act 0, ADAM17 inh 5, PLC-beta3 inh -9, ADAM10 inh 22*, PLC-gamma1 inh -1, ADAM10 confirm 10 and ADAM17 counter 3.
